Common to all, as to experiment: DAPPL (digital affinity profiling via proximity ligation, sequencing); 10 mM Tris-HCl pH 7.5, 50 mM NaCl, 1 mM DTT, 4% glycerol, room temperature, 30 min; GST-TFs on glutathione beads, 16-mer random dsDNA library, 0.1% formaldehyde crosslink after washing; high values mean tight binding
The target in one experiment is T1, FEV (Homo sapiens, UniProt Q99581 1-238).
T1 sequence: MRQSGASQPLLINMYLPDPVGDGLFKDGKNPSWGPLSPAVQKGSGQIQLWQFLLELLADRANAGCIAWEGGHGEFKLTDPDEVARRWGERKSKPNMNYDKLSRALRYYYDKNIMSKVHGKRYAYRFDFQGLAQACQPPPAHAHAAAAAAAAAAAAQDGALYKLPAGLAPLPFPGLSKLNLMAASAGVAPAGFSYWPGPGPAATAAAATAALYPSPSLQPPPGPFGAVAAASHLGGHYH
The settings on record: protein: recombinant; tags: N-terminal GST; dsDNA, one strand shown. The method in brief: (§1)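 Human transcription factors carrying a GST fusion were produced in yeast, bound to glutathione beads, tagged with DNA barcodes and pooled together with a tag-only sample. Each pool was held with 200 nmole of a random double-stranded 16-mer DNA library in Tris/NaCl/DTT/glycerol buffer for 30 min at room temperature, then washed, crosslinked in 0.1% formaldehyde, proximity-ligated with BsaI/T4 ligase (1 h, 37 °C), PCR-amplified and sequenced on an Illumina NextSeq500. Binding signal is the read frequency of each hexamer for a given factor divided by its frequency in the tag-only sample.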

The target of the next experiment is ETV5 (Homo sapiens, UniProt P41161 1-510). The settings on record: protein: recombinant; tags: N-terminal GST; dsDNA, one strand shown. The method in brief:
as §1

A further experiment concerns the target HSF1 (Homo sapiens, UniProt Q00613 1-529). To be noted: protein: recombinant; tags: N-terminal GST; chain copies: 3; dsDNA, one strand shown. The method in brief: as §1
The target in another experiment is T2, SPIC (Homo sapiens, UniProt Q8N5J4 1-248).
T2 sequence: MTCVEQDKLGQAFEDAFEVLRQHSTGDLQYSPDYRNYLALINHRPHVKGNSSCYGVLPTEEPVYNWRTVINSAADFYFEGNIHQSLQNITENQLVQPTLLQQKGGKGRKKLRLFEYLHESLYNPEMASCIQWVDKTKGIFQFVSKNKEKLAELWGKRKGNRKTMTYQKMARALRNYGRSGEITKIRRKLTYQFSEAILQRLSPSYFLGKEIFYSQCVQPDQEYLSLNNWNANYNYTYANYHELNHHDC
The settings on record: protein: recombinant; tags: N-terminal GST; dsDNA, one strand shown. Summed up: as §1

The next experiment concerns the target ELF4 (Homo sapiens, UniProt Q99607 1-663). To be noted: protein: recombinant; tags: N-terminal GST; dsDNA, one strand shown. Summed up:
as §1

Another experiment addresses T3, ELK4 (Homo sapiens, UniProt P28324-2 1-405).
T3 sequence: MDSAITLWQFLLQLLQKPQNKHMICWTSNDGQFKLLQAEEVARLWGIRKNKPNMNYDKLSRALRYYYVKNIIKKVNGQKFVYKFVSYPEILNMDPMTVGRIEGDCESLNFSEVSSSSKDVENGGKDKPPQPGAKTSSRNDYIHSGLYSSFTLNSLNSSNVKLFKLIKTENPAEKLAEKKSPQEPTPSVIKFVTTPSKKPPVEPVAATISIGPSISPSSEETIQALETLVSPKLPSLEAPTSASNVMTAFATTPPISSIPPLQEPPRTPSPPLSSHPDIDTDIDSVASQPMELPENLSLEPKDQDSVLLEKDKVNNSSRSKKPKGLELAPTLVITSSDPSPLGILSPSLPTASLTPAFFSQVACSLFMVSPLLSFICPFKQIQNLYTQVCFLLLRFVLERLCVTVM
The settings on record: protein: recombinant; tags: N-terminal GST; dsDNA, one strand shown. The method in brief:
as §1

Another experiment addresses T4, ETV2 (Homo sapiens, UniProt O00321 1-342).
T4 sequence: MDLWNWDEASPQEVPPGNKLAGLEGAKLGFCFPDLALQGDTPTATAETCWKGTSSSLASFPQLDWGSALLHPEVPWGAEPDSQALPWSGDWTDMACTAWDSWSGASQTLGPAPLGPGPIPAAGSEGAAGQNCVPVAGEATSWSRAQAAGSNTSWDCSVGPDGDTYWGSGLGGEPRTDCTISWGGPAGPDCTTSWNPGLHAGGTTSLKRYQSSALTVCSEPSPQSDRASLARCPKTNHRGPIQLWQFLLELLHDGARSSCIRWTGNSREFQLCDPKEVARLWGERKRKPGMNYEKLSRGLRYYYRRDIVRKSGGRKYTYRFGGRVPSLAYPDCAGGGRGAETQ
The settings on record: protein: recombinant; tags: N-terminal GST; dsDNA, one strand shown. Summed up:
as §1

The next experiment concerns the target T5, ELF3 (Homo sapiens, UniProt P78545 1-371).
T5 sequence: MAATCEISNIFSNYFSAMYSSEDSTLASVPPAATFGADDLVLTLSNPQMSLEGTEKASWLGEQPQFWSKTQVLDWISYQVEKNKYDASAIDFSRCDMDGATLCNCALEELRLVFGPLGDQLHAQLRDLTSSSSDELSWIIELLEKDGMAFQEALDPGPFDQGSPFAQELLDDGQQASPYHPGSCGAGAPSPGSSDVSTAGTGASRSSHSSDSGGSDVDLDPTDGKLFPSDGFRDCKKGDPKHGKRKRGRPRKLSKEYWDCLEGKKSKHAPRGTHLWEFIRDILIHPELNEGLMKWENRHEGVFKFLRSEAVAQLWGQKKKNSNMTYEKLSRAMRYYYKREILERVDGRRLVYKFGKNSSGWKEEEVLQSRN
To be noted: protein: recombinant; tags: N-terminal GST; dsDNA, one strand shown. Summed up: as §1

The next experiment has as its target CRX (Homo sapiens, UniProt O43186 1-299). The settings on record: protein: recombinant; tags: N-terminal GST; dsDNA, one strand shown. Summed up: as §1
For a further experiment, the target named is ETV1 (Homo sapiens, UniProt P50549 1-477). The settings on record: protein: recombinant; tags: N-terminal GST; dsDNA, one strand shown. Summed up: as §1
Chain of ETV1 (P50549 whole entry): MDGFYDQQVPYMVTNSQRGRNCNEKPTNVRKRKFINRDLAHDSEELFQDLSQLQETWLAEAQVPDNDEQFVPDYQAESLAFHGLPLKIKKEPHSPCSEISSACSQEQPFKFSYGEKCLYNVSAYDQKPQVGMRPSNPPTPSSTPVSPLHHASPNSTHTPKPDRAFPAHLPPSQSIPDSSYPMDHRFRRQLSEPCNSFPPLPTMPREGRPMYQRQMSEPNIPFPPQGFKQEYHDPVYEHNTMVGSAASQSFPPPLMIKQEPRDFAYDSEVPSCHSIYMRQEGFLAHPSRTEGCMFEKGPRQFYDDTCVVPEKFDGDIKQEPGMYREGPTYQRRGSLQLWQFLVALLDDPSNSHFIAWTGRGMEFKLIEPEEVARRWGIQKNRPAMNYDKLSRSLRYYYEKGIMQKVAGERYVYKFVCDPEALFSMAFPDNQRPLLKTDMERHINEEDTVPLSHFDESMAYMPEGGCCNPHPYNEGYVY
The target of a further experiment is T6, ERF (Homo sapiens, UniProt P50548 1-548).
T6 sequence: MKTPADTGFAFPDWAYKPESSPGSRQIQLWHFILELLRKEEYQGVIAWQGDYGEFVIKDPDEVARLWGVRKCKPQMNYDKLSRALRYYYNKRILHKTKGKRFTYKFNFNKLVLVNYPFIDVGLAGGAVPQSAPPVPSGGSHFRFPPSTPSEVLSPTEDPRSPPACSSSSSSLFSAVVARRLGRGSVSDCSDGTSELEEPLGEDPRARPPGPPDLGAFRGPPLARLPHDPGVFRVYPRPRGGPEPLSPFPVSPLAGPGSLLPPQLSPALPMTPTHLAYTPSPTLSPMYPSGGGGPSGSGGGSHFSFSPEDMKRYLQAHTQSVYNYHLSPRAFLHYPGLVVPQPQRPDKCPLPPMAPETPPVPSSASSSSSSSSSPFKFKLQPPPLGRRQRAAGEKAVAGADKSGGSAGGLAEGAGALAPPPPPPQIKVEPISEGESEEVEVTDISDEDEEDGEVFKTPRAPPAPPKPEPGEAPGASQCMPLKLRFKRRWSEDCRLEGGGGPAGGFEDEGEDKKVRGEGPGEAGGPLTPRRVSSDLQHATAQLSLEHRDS
The settings on record: protein: recombinant; tags: N-terminal GST; dsDNA, one strand shown. The method in brief:
as §1

The next experiment has as its target T7, ETV3L (Homo sapiens, UniProt Q6ZN32 1-361).
T7 sequence: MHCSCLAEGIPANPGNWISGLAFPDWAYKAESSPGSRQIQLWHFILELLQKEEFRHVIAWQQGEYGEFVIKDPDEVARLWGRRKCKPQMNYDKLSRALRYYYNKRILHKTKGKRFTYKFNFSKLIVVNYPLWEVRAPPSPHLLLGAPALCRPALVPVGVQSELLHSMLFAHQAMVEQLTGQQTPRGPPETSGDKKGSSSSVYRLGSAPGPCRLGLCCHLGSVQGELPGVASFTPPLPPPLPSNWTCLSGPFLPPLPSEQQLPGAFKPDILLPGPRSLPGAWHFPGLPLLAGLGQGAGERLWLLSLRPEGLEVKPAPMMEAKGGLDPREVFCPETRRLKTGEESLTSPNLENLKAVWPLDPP
To be noted: protein: recombinant; tags: N-terminal GST; dsDNA, one strand shown. Summed up: as §1

Another experiment addresses T8, ETS2 (Homo sapiens, UniProt P15036 1-469).
T8 sequence: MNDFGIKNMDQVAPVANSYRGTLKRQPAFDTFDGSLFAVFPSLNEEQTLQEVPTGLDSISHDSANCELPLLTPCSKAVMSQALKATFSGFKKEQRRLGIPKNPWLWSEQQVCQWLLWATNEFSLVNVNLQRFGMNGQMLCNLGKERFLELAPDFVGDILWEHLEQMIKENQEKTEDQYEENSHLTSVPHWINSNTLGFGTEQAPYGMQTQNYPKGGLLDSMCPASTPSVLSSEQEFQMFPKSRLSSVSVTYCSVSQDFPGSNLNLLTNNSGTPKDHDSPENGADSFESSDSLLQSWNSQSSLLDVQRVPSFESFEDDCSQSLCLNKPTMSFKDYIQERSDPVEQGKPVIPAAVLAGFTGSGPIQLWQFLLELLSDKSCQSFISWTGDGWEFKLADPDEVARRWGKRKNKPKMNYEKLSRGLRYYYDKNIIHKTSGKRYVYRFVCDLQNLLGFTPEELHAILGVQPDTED
To be noted: protein: recombinant; tags: N-terminal GST; dsDNA, one strand shown. The method in brief:
as §1

For a further experiment, the target named is T9, SPDEF (Homo sapiens, UniProt O95238 1-335).
T9 sequence: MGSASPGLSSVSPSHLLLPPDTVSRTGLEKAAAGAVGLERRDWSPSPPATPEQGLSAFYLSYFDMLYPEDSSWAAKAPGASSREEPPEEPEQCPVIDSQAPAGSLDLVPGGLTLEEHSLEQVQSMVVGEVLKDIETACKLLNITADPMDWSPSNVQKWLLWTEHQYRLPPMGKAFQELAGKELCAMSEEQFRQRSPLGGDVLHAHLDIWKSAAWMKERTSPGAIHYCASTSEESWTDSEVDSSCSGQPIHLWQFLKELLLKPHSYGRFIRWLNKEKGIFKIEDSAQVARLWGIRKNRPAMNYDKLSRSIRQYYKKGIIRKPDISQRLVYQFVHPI
To be noted: protein: recombinant; tags: N-terminal GST; dsDNA, one strand shown. Summed up:
as §1

Another experiment addresses T10, ETV7 (Homo sapiens, UniProt Q9Y603 1-341).
T10 sequence: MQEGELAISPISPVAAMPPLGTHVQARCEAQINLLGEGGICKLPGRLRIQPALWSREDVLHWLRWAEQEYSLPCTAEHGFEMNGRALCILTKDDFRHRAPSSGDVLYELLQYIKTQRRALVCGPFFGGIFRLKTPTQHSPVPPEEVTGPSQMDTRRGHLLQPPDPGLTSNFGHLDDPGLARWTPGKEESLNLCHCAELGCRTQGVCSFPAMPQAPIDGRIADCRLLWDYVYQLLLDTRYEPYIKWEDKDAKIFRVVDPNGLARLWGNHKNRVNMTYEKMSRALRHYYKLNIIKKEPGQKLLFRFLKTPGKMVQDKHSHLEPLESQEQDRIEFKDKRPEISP
To be noted: protein: recombinant; tags: N-terminal GST; dsDNA, one strand shown. The method in brief: as §1

In another experiment the target is T11, ELF5 (Homo sapiens, UniProt Q9UKW6-2 1-255).
T11 sequence: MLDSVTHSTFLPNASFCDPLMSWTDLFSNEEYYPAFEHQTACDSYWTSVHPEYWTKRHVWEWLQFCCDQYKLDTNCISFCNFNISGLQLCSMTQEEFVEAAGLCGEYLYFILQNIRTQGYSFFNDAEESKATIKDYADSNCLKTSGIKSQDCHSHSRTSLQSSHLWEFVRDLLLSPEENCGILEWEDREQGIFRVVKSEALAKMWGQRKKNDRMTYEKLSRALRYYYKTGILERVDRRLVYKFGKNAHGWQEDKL
The settings on record: protein: recombinant; tags: N-terminal GST; dsDNA, one strand shown. The method in brief:
as §1

The next experiment deals with T12, ETV3 (Homo sapiens, UniProt P41162-2 1-143).
T12 sequence: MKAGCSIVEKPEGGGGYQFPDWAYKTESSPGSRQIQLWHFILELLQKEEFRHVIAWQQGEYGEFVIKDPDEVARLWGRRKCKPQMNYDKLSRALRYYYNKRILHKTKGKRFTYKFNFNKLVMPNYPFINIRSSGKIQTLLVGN
To be noted: protein: recombinant; tags: N-terminal GST; dsDNA, one strand shown. The method in brief: as §1

Another experiment addresses ETV6 (Homo sapiens, UniProt P41212 1-452). To be noted: protein: recombinant; tags: N-terminal GST; dsDNA, one strand shown. The method in brief:
as §1

Chain of ETV6 (P41212 whole entry): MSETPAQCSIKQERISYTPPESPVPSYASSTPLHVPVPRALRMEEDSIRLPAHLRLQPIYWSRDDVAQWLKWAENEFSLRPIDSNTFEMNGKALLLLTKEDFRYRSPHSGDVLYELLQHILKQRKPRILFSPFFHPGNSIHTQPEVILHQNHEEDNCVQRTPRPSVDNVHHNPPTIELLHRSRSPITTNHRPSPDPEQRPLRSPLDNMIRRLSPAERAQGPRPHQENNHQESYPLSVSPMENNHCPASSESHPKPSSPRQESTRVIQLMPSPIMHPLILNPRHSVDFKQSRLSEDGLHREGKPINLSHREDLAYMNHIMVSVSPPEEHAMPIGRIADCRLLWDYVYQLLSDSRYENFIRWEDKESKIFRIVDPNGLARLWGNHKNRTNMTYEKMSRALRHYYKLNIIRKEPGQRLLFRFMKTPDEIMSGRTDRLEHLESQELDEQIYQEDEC
Chain of ETV5 (P41161 whole entry): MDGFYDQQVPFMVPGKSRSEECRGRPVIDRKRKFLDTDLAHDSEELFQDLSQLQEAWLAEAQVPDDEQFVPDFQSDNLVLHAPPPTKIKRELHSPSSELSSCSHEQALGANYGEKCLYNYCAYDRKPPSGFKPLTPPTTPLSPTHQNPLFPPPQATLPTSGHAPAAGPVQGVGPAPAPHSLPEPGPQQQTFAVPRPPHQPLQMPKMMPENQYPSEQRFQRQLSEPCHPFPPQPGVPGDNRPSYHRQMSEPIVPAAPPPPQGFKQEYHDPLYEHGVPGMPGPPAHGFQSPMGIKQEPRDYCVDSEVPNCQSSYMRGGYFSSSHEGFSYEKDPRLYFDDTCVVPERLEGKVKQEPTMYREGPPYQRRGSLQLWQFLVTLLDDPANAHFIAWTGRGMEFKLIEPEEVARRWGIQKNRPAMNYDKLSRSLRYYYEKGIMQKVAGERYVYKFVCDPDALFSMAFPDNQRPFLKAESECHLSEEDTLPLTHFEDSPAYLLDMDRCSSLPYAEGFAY
Chain of HSF1 (Q00613 whole entry): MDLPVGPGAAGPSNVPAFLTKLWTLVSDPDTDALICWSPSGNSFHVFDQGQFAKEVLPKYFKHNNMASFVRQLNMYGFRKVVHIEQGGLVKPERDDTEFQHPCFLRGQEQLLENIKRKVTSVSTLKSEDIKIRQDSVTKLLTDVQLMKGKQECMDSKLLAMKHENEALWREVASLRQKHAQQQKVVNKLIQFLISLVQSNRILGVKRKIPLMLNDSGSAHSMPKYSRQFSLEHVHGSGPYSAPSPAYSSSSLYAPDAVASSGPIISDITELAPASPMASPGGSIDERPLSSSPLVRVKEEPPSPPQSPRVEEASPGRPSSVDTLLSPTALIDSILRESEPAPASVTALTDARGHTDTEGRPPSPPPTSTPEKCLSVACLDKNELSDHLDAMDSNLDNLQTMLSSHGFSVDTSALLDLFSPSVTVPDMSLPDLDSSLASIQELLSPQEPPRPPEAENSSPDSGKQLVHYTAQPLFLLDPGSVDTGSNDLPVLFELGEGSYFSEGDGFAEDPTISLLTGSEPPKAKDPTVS
Chain of CRX (O43186 whole entry): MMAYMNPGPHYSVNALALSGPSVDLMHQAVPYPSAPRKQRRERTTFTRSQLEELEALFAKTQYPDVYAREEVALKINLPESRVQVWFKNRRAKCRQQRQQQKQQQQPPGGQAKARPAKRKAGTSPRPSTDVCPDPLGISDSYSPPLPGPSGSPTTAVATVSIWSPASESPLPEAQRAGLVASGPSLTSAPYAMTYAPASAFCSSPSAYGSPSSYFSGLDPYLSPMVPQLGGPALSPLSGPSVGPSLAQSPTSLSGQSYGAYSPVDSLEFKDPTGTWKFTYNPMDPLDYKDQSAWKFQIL
Chain of ELF4 (Q99607 whole entry): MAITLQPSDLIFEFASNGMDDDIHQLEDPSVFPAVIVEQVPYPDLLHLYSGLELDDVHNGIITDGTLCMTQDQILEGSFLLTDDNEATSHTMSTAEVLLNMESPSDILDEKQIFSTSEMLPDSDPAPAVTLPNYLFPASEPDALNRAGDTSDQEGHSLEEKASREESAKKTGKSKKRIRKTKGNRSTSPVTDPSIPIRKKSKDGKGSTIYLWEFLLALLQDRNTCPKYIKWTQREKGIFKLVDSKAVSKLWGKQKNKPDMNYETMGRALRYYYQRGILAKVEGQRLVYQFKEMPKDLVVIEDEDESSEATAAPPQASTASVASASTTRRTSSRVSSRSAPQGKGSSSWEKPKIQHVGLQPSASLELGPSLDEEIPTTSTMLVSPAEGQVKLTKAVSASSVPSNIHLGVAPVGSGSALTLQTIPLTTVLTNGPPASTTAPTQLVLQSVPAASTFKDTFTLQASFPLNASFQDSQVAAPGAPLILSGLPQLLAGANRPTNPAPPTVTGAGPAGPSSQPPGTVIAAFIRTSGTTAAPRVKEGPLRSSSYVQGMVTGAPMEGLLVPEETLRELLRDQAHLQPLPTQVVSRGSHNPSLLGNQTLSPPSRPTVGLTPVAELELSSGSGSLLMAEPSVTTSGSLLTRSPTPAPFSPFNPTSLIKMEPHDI

In the case of ACTACC, the binding signal with FEV is 1.55 fold enrichment (6-mer frequency, TF over GST control); in the experiment with ETV5, 1.64 fold enrichment (6-mer frequency, TF over GST control); with HSF1 it was 1.09 fold enrichment (6-mer frequency, TF over GST control); with SPIC, 1.58 fold enrichment (6-mer frequency, TF over GST control); with ELF4, 1.66 fold enrichment (6-mer frequency, TF over GST control); in the experiment with ELK4, 1.59 fold enrichment (6-mer frequency, TF over GST control). In addition, the binding signal with ETV2 was 1.72 fold enrichment (6-mer frequency, TF over GST control); with ELF3 it was 1.58 fold enrichment (6-mer frequency, TF over GST control); with CRX, 1.1 fold enrichment (6-mer frequency, TF over GST control); with ETV1, 1.59 fold enrichment (6-mer frequency, TF over GST control); with ERF, 1.72 fold enrichment (6-mer frequency, TF over GST control); in the experiment with ETV3L it was 1.6 fold enrichment (6-mer frequency, TF over GST control). Further, the binding signal was 1.7 fold enrichment (6-mer frequency, TF over GST control) with ETS2; 1.61 fold enrichment (6-mer frequency, TF over GST control) in the experiment with SPDEF; 1.55 fold enrichment (6-mer frequency, TF over GST control) with ETV7; 1.76 fold enrichment (6-mer frequency, TF over GST control) with ELF5; 1.7 fold enrichment (6-mer frequency, TF over GST control) in the experiment with ETV3; 1.74 fold enrichment (6-mer frequency, TF over GST control) with ETV6.

The values are drawn from article PMC7862700, “An all-to-all approach to the identification of sequence-specific readers for epigenetic DNA modifications on cytosine”.
